Data as given in PubChem BioAssay.

What was measured:
[1] = system: Human papillomavirus type 1a protein E7 (residues 44-93); test: small molecules binding HPV E7 44-93 – biochemical, small-molecule microarray, residues 44-93, 635 nm fluorescence, primary screen (AID 1108); settings: fluorescence 635 nm, higher = more signal;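 also: E7 fragment applied at 1 µg/mL in TBST for 1 h at 4 C; score combines spot fluorescence with its signal to noise ratio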
[2] = hepatitis C replication reporter changes, two-sided – Huh7 cells, luciferase reporter, HCV replication inhibitor project, primary screen (AID 1109); settings: Huh7 HCV replicon luciferase reporter, 48 h; higher = more signal;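 also: huh7 hepatoma cells harbouring a luciferase neomycin HCV replicon reporter; luciferase luminescence as measure of HCV replicon replication; test concentration not given here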
[3] = target: Left-right determination factor 2 (Homo sapiens) (UniProt O00292); test: small molecules binding LEFTY2 protein – biochemical, small-molecule microarray, 635 nm fluorescence scan, primary screen (AID 1110); settings: higher = more signal
[4] = target: Calmodulin-1 (Homo sapiens) (UniProt P0DP23); test: small molecules binding calmodulin-1 with EGTA – biochemical, small-molecule microarray, Cy5-labelled CALM1, profiling panel (AID 1111); settings: Cy5-CALM1 binding fluorescence, higher = more signal;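 also: labelled calmodulin applied in Tris saline Tween buffer holding calcium plus EGTA and DTT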
[5] = target: Calmodulin-1 (Homo sapiens) (UniProt P0DP23); test: small molecules binding Ca-loaded calmodulin-1 – biochemical, small-molecule microarray, Cy5-labelled CALM1, plus calcium, artefact control for SMM control-protein annotation, profiling panel (AID 1112); settings: Cy5-CALM1 binding fluorescence, higher = more signal;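 also: score merges spot fluorescence with signal to noise from triplicate slides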
[6] = probe aWnt5a binding to arrayed compounds – biochemical, biotinylated probe, 635/667 nm fluorescence, primary screen (AID 1113); settings: small-molecule microarray, higher = more signal;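 also: score merges 667 nm fluorescence intensity with signal-to-noise per printed feature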
[7] = probe aShh binding to arrayed compounds – biochemical, biotinylated probe, 635/667 nm fluorescence, primary screen (AID 1114); settings: small-molecule microarray, higher = more signal;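 also: probe is biotin-labelled aShh protein from a stem cell growth factor screen; measures binding of labelled protein to compounds printed on the slide; score merges feature fluorescence at 667 nm with signal-to-noise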
[8] = probe aNog binding to arrayed compounds – biochemical, biotinylated probe, 635/667 nm fluorescence, primary screen (AID 1115); settings: small-molecule microarray, higher = more signal;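 also: probe is biotinylated aNog protein used at 0.15 µg/mL for 1 h at 4 C; z-score combines 667 nm fluorescence of each spot with its signal to noise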
[9] = target: Torsin-1A-interacting protein 1 (Homo sapiens) (UniProt Q5JTV8); test: compound microarray binding of lysate hLAP1 – cell lysate, small-molecule microarray, COS7 lysate, 635/667 nm fluorescence, primary screen (AID 1116); settings: 635 nm fluorescence, higher = more signal
[10] = target: Alpha-bungarotoxin (Bungarus multicinctus) (UniProt P60615); test: compounds binding labelled alpha-BTX control protein – biochemical, small-molecule microarray, Alexa647 label, 635/667 nm fluorescence, artefact control for SMM control protein annotation, profiling panel (AID 1117); settings: alpha-BTX-A647 binding fluorescence, higher = more signal
Chain of Alpha-bungarotoxin (Bungarus multicinctus) (P60615 whole entry, looked up): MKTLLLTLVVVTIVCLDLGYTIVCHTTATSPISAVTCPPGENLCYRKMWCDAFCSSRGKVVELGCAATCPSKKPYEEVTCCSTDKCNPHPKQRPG

Chain of Left-right determination factor 2 (Homo sapiens) (O00292 whole entry, looked up): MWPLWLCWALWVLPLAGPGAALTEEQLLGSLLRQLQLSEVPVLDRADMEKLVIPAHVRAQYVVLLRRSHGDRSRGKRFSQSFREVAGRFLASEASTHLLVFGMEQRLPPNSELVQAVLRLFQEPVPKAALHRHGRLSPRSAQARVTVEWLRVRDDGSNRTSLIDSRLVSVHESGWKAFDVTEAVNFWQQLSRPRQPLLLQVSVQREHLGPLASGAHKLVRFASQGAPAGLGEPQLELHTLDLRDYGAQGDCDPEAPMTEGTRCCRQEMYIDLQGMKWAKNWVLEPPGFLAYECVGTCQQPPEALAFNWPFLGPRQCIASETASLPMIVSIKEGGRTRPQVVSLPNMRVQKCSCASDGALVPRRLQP
Chain of Torsin-1A-interacting protein 1 (Homo sapiens) (Q5JTV8 whole entry, looked up): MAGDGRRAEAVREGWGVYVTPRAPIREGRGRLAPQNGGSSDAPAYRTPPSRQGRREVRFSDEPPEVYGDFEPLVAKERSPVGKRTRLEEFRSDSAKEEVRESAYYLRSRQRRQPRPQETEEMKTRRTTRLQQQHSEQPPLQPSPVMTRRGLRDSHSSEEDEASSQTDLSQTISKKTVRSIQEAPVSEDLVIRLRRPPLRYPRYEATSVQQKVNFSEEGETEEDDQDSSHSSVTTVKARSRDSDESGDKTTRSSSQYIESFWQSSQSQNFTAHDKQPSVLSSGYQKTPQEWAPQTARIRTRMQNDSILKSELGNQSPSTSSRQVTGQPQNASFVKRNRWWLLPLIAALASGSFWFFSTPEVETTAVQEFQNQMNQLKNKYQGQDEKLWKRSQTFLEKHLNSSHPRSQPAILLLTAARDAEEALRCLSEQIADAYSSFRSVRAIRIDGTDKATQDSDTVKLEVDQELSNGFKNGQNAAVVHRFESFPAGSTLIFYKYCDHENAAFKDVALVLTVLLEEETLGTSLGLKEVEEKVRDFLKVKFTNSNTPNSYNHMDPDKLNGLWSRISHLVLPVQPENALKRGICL

Structure (SMILES)	composite z-score [1]	z-score [2]	composite z-score [3]	composite z-score [4]	composite z-score [5]	composite z-score [6]	composite z-score [7]	composite z-score [8]	composite z-score [9]	composite z-score [10]
COc1ccc(C(=O)Nc2cccc(CN3C(=O)[C@]4(O[C@H](CC(=O)N5Cc6ccccc6C[C@H]5CO)[C@@H]([Si](C)(C)c5ccc(OC)cc5)[C@@H]4C)c4ccccc43)c2)cc1	1.23	-3.44	1.05	0.219	-0.763	0.0194	0.0639	0.0811	0.711	1.12
CC(=O)NCCCC[C@@H]1NC(=O)[C@H]2C[C@@H](C(=O)NCCCCCCNC(=O)CS)[C@@H](c3cccc(OCCO)c3)N2C1=O	1.05	-0.199	-0.0449	0.83	0.395	0.127	0.0444	-0.0926	2.1	0.298
CC(C)NC(=O)[C@@]1(c2ccc([N+](=O)[O-])cc2)CC(=O)N(CC23CC4CC(CC(C4)C2)C3)[C@@H]1c1ccc(CO)cc1	0.939	-2.7	1.03	1.03	-0.0022	0.289	0.321	1.85	1.52	1.37
CC(C)(C)N1CC=CC23O[C@@H]4/C=C\CCCOC(=O)C4[C@H]2C(=O)N(CCCCCO)[C@@H]3C1=O (stereo not given in full)	-0.267	-0.887	-1.48	-0.677	-0.893	-0.213	0.074	-0.122	-0.286	-0.954
C=CCC(OC(C)=O)[C@@H]1[C@@H](N(Cc2ccc(-c3ccccc3)cc2)C(=O)c2cccc3ccccc23)c2cc(OCCCO)ccc2N1C(=O)Cc1ccc(OC)cc1 (stereo not given in full)	-0.69	-0.235	-0.526	-0.424	0.618	-0.0405	-0.0293	-0.202	-0.278	0.313
CCOC(=O)C1=CC[C@@H](c2ccc(OC)cc2)N(S(=O)(=O)c2ccc(C)cc2)[C@H]1CC	1.18	-2.44	0.349	1.84	0.436	0.0438	-0.221	1.48	0.482	1
CC(=O)OCC1C2CC[C@H]3C(OCc4ccc(F)cc4C(F)(F)F)OC[C@]4(C)[C@H]3C2=C(CN4C(=O)OC(C)(C)C)[C@H](C)C1COC(C)=O (stereo not given in full)	0.359	-0.834	-1.65	1.95	1.19	0.591	0.338	0.182	-0.212	0.668
CC(C)C[C@@H]1NC(=O)[C@@H]2C[C@H](C(=O)NCCCCCCNC(=O)CS)[C@H](c3cccc(OCCO)c3)N2C1=O	1.47	-0.319	0.622	1.03	0.264	0.0375	0.0611	-0.0172	1.06	2.02
O=C1c2ccccc2[C@@]2(Cc3ccccc3N(Cc3ccccc3)C2=O)[C@H](c2ccc(CO)cc2)N1Cc1ccccc1Cl	-0.728	0.0868	-0.44	-0.223	0.306	-0.202	-0.412	0.105	-0.881	-0.0792
COC(=O)C(CC#Cc1ccc2c(c1)[C@]1(C(=O)N2)[C@H](c2ccccc2OCCO)N2[C@H](c3ccccc3)[C@H](c3ccccc3)OC(=O)[C@H]2[C@@H]1C(=O)N1CCc2cc(OC)c(OC)cc2C1)C(=O)OC	1.37	-1.68	0.541	0.0823	-0.34	-0.117	-0.0626	-0.259	1.68	0.647
O=C1NC(=O)C2C1C=CC(C(O)c1ccc(B(O)O)cc1)N2Nc1ccc(Cl)cc1Cl (stereo not given)	-0.181	-0.693	-0.401	0.524	0.0583	-0.0721	-0.181	0.682	0.392	0.869
CC1CC/C=C\[C@H]2OC34C=CCN(c5ccc6ccccc6c5)C(=O)[C@H]3N(C(C)CO)C(=O)[C@@H]4C2C(=O)O1 (stereo not given in full)	-1.11	-0.942	-0.82	-0.69	-0.607	-0.146	-0.291	-0.21	-0.26	-0.758
CCCCC(O)C1C=CC2C(=O)N(c3ccccc3)C(=O)C2N1Nc1ccccc1 (stereo not given)	1.24	-0.375	-0.484	1.14	1.06	0.0153	0.232	0.331	0.721	1.45
CN1C(=O)C2C(C1=O)C1C=C(CCCO)C2C(C2CC2)N1Cc1cccc(OC(F)(F)F)c1 (stereo not given)	1.4	-1.4	-0.306	0.807	0.951	-0.0944	-0.0709	-0.0964	1.56	0.786
CC(C)=CCCC=C(C)C(O)C1C=CC2C(=O)N(c3ccccc3)C(=O)C2N1Nc1ccc(C#N)cc1 (stereo not given)	1.4	-1.96	-0.111	1.46	-0.175	-0.0459	-0.0769	-0.468	0.217	0.82
COc1ccc(C(=O)Nc2ccc(CN3C(=O)[C@@]4(O[C@@H](CCn5cc(CCO)nn5)[C@H]([Si](C)(C)c5ccc(OC)cc5)[C@H]4C)c4ccccc43)cc2)cc1	1.33	-5.11	0.904	-0.0429	-0.668	0.0433	-0.0146	0.0117	1.09	0.829
CC(C)c1nc2cc(Br)ccc2c(=O)o1	1.32	-0.559	0.371	2	0.93	-0.0367	-0.427	0.418	1.61	0.868
